Source: PubChem (National Center for Advancing Translational Sciences (NCATS))
An excerpt weighted towards active compounds, which were near 0.9% of everything screened.
TexasRed fluor = Texas Red fluorescence interference in TRb-SRC2 counter-screen; Potency, µM (titrated, usually from 106 µM), for the others: top-dose fluorescence change, negative = quenching; TRb/SRC2 Texas Red total fluorescence interference; 280,000 tested, 0.29% active; active means well fitted curve in either direction with a large enough effect; inconclusive means small, poorly fitted or top-dose-only effect
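Human TRβ ligand-binding domain (0.6 uM) and Texas Red SRC2 peptide (20 nM) in Tris buffer with 1 uM T3 and 5% DMSO were incubated with pinned compound for 5 hr at ambient temperature. Total fluorescence was computed as S + 2P (555/632 nm).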
TRb-SRC2 inh = disrupts binding of human TR beta to SRC2. TRbeta-SRC2 peptide binding, fluorescence polarization; receptor liganded with 1 µM T3. Potency, µM (top dose mostly 106 µM), for the others: at the highest dose activity change, negative = inhibition, most hits filed as inhibitors. 280,000 tested, 0.065% active. P10828;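 further: plate controls were bound peptide for no effect and peptide without receptor for full effect; nearly all actives have a fitted effect of over 50% in size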
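Quantitative HTS by FP: 0.6 uM TRb LBD, 20 nM labeled SRC2 20-mer, 1 uM T3, 5% DMSO; 5 hr ambient incubation; % activity per concentration and potencies from concentration series.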
APEX1 inh = APE1 (human) endonuclease inhibition. AID 2517. 350,000 tested, 0.35% active. P27695. Potency, µM (highest dose often 65.8 µM), inactives show at the highest dose activity change, negative = inhibition, usual class: inhibitors. recombinant APE1, TAMRA/BHQ-2 abasic DNA cleavage fluorescence;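 further: plate controls were vehicle for no effect and reference inhibitor for full effect; nearly all actives have a fitted effect of over 55% in size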
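Step 1: APE1 (0.75 nM) with compound, 15 min RT. Step 2: add 50 nM fluorophore/quencher THF duplex. Step 3: three fluorescence reads 60 s apart (525/598 nm); read 3 minus read 1 = reaction progress.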
RECQ1 inh-1 = inhibitors of human RECQ1 DNA helicase; P46063; RECQ1 DNA unwinding, red fluorescence kinetic read; Potency, µM (series often up to 57.3 µM), for the others: at the highest dose activity, negative = inhibition, most hits filed as inhibitors; 240,000 tested, 0.54% active; AID 2549;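 further: plate controls were vehicle for no effect and no enzyme for full effect; nearly all actives have a fitted effect of over 30% in size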
Target sequence (P46063 whole entry, looked up): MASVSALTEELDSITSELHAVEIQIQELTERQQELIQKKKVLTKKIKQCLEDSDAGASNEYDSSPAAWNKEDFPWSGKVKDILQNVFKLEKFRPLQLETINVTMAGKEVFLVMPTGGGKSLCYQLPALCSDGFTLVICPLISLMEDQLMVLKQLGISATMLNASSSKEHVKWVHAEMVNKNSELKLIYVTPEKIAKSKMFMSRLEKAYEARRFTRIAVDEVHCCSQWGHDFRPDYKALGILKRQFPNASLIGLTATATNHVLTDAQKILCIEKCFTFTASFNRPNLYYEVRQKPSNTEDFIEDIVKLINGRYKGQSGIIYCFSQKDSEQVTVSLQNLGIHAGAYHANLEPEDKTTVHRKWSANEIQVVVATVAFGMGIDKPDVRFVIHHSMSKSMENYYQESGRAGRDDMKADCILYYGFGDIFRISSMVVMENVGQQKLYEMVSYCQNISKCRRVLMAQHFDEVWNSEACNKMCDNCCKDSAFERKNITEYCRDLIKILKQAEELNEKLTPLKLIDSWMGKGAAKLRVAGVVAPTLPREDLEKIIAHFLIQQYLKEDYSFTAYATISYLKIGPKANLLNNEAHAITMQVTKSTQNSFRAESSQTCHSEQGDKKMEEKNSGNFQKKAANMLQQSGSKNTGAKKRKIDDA
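RECQ1T1 50 nM; forked duplex (20 bp + 30-nt ss tails) 200 nM, ATP 2 mM final; pH 8.0, 2 mM MgCl2, 2.5 ug/ml poly(dI-dC); 15 min compound preincubation; discontinuous kinetic read over 2 h at RT.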
BLM inh-1 = inhibitors of human Bloom syndrome helicase BLM | P54132 | recombinant BLM DNA unwinding, fluorescence dequenching | Potency, µM (highest dose often 56.1 µM), for inactives: at the top dose activity change, negative = inhibition, hits mostly inhibitors | 350,000 tested, 0.2% active | AID 2528;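 further: plate controls were vehicle for no effect and no enzyme for full effect; nearly all actives have a fitted effect of over 35% in size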
RGS12 GoLoco inh = RGS12 GoLoco-Gai1 interaction inhibition. P63096. Potency, µM (highest dose often 61.6 µM), for inactives: at the top dose activity, negative = inhibition, actives largely listed as inhibitors. 230,000 tested, 0.44% active. AID 880. Gai1:RGS12 GoLoco peptide FP, rhodamine, 10 min; active means well fitted inhibition curve with a large enough effect, not every such curve was filed as active; inactive means no such curve, though single readings can be large or run the other way; further: nearly all actives have a fitted effect of over 30% in size
BLM inh-2 = BLM (human) helicase inhibition, confirmation. 220 tested, 40% active. shares compounds with BLM inh-1. Potency, µM, inactives show max response, negative = inhibition, usual class: inhibitors. BLM DNA unwinding, fluorescence quenching, biochemical;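 further: strand separation dequenches TAMRA so unwinding raises red fluorescence; series mostly up to about 69 µM; nearly all actives have a fitted effect of over 45% in size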
RECQ1 conf = confirmation of human RECQ1 helicase inhibitors. shares compounds with RECQ1 inh-1. RECQ1 helicase DNA unwinding, fluorescence. 610 tested, 28% active. Potency, µM (titrated, usually from 229 µM), inactives show at the highest dose activity change, negative = inhibition, actives largely listed as inhibitors; further: nearly all actives have a fitted effect of over 45% in size
RECQ1 ADP FP = displaces ADP in a fluorescence polarization counter-screen for RECQ1 hits; shares compounds with RECQ1 inh-1; ADP fluorescence polarization displacement counterscreen; Potency, µM (titrated, usually from 228 µM), for inactives: at the highest dose activity change, negative = inhibition, most hits filed as inhibitors; 530 tested, 27% active; further: nearly all actives have a fitted effect of over 45% in size
RECQ1 inh-2 = RECQ1 helicase inhibition confirmed, round 2 | shares compounds with RECQ1 inh-1 | recombinant RECQ1 DNA unwinding, red fluorescence | Potency, µM (highest dose often 119 µM), for the others: at the highest dose activity, negative = inhibition, actives largely listed as inhibitors | 1,100 tested, 15% active; further: nearly all actives have a fitted effect of over 50% in size
* = called active by the depositor; [ ] = dose if it differs, or a comment. Unless noted, the call rests on the fitted dose curve; in most records, active means well fitted curve in the direction sought with a large enough effect; inconclusive means small, poorly fitted or top-dose-only effect, or another doubt; inactive means no such curve, though single readings can be large; an effect the other way counts as inactive or inconclusive. Unless noted, on the % scale 0 is the no-effect control and ±100 the full control effect; potency means the concentration at half of the fitted maximal effect.

What do the screens show for `Nc1ccc(N2CCCCC2)c2nonc12`?
TexasRed fluor: -1.8%; TRb-SRC2 inh: inconclusive; APEX1 inh: -2.7%; RECQ1 inh-1: inconclusive; BLM inh-1: 22.4µM*; RGS12 GoLoco inh: 7.2%; BLM inh-2: 1.2%; RECQ1 inh-2: -2.3%

What do the screens show for `COc1cc2ncnc(Nc3cccc(Br)c3)c2cc1OC`?
TexasRed fluor: -1.5%; TRb-SRC2 inh: -2.6%; APEX1 inh: -7.5%; RECQ1 inh-1: -5.2%; BLM inh-1: 2.3%; RGS12 GoLoco inh: 3.4%

Results for CC1(C)Cc2c(sc3c2c(=N)n(Cc2ccco2)c(=O)n3Cc2ccccc2)CO1 ?
TexasRed fluor: -0.3%; TRb-SRC2 inh: -8.4%; APEX1 inh: -9.1%; RECQ1 inh-1: -4.9%; BLM inh-1: -12.0%; RGS12 GoLoco inh: -2.1%

What do the screens show for `Cc1ccc(-c2nn3c(C)nnc3s2)cc1NC(=O)c1ccc(-c2cccc(Cl)c2)o1`?
TexasRed fluor: -8.7%; TRb-SRC2 inh: 15.9%; APEX1 inh: 9.4%; RECQ1 inh-1: 12.6µM*; BLM inh-1: -13.9%; RGS12 GoLoco inh: 157.1%; BLM inh-2: -11.5%; RECQ1 ADP FP: 29.2%[91.9 µM]; RECQ1 inh-2: inconclusive

How did O=c1[nH]nc(CNc2ccc(O)cc2)c2ccccc12 do in these assays?
TexasRed fluor: 44.7µM*[fluorescent]; TRb-SRC2 inh: 28.2µM*; APEX1 inh: inconclusive; RECQ1 inh-1: 14.1µM*; BLM inh-1: 35.5µM*; RGS12 GoLoco inh: -29.1%; BLM inh-2: -3.0%; RECQ1 conf: 14.5%[114 µM]; RECQ1 ADP FP: 39.8µM*; RECQ1 inh-2: -7.8%

How did CCC(=O)O[C@H]1C(O[C@@H]2C(C)[C@H](O[C@H]3C[C@@](C)(OC)C(O)C(C)O3)C(C)C(=O)OC(CC)[C@@](C)(O)C(O)[C@H](C)C(=O)C(C)C[C@]2(C)O)OC(C)CC1N(C)C (stereo partly specified) do in these assays?
TexasRed fluor: -1.4%; TRb-SRC2 inh: 6.8%; RECQ1 inh-1: 11.2µM*; BLM inh-1: 28.2µM*; RGS12 GoLoco inh: -0.8%; BLM inh-2: 42.9µM*; RECQ1 conf: 36.3µM*

Results for O=C(CSc1ccccc1F)NC(=O)NCc1ccco1 ?
TexasRed fluor: -5.8%; TRb-SRC2 inh: 4.4%; APEX1 inh: inconclusive; RECQ1 inh-1: 25.1µM*; BLM inh-1: 15.8µM*; RGS12 GoLoco inh: 17.2%; BLM inh-2: inconclusive; RECQ1 inh-2: 1.3%

Results for Cc1cc2c(NC(=O)Nc3ccccc3)cccc2nn1 ?
TexasRed fluor: 21.4%; TRb-SRC2 inh: inconclusive; APEX1 inh: inconclusive; RECQ1 inh-1: inconclusive; BLM inh-1: 5.6%; RGS12 GoLoco inh: -1.5%; RECQ1 inh-2: -0.2%

What do the screens show for `CCCCC1OC23CCCCC2C(C#N)(C(=N)O3)C1(C#N)C#N` (stereo unspecified)?
TexasRed fluor: 3.8%; TRb-SRC2 inh: -6.0%; APEX1 inh: -3.3%; RECQ1 inh-1: -0.3%; BLM inh-1: -3.4%; RGS12 GoLoco inh: -42.0%

What do the screens show for `COc1ccc2c(c1)O[C@@H](c1cccc(C(F)(F)F)c1)[C@H](OC(=O)NS(=O)(=O)c1ccc(C)cc1)C2=O`?
TexasRed fluor: -1.8%; TRb-SRC2 inh: 4.5%; APEX1 inh: 1.5%; RECQ1 inh-1: -1.7%; BLM inh-1: -2.7%; RGS12 GoLoco inh: 1.9%

What do the screens show for `Cc1ccc(C)c(N2CCN(C(=O)CCn3c(=O)[nH]c4ccccc4c3=O)CC2)c1`?
TexasRed fluor: 2.5%; TRb-SRC2 inh: -2.5%; BLM inh-1: 0.6%

What do the screens show for `O=C(/C=C/c1ccc(Cl)cc1)c1cccnc1`?
TexasRed fluor: -0.6%; TRb-SRC2 inh: -5.9%; APEX1 inh: -1.4%; RECQ1 inh-1: -10.6%; BLM inh-1: -4.0%; RGS12 GoLoco inh: 13.3%

What do the screens show for `CCN(C(=O)C(=O)Nc1ccc2nc3n(c(=O)c2c1)CCCCC3)c1ccc(F)cc1`?
TexasRed fluor: -0.2%; TRb-SRC2 inh: -1.4%; BLM inh-1: -4.9%

How did Cc1ccccc1NC(=O)CN1C(=O)S/C(=C\c2ccc(-c3cccc(C(=O)O)c3C)o2)C1=O do in these assays?
TexasRed fluor: -5.7%; TRb-SRC2 inh: -13.9%; APEX1 inh: 0.1%; RECQ1 inh-1: inactive; BLM inh-1: -1.3%; RGS12 GoLoco inh: 99.3%

How did O=C(O)c1ccccc1/C=N/NC(=O)c1cc(-c2ccco2)nc2ccccc12 do in these assays?
TexasRed fluor: inconclusive; TRb-SRC2 inh: 5.7%; APEX1 inh: 22.4µM*; RECQ1 inh-1: 22.4µM*; BLM inh-1: 14.1µM*; RGS12 GoLoco inh: 36.4%; BLM inh-2: inconclusive; RECQ1 conf: 39.8µM*; RECQ1 ADP FP: 39.8µM*

Results for Cc1c(O)ccc(/C=N/Nc2nc(-c3cccnc3)nc3ccccc23)c1O ?
TexasRed fluor: -28.9%; TRb-SRC2 inh: 12.5%; APEX1 inh: -1.9%; RECQ1 inh-1: 20µM*; BLM inh-1: inconclusive; RGS12 GoLoco inh: 18.8%; BLM inh-2: 24.1µM*; RECQ1 conf: inconclusive; RECQ1 ADP FP: 26.6%[91.9 µM]

What do the screens show for `COc1cccc(OC)c1-c1nn2c(-c3cc(-c4ccccc4)n[nH]3)nnc2s1`?
TexasRed fluor: inconclusive; TRb-SRC2 inh: inconclusive; APEX1 inh: inconclusive; RECQ1 inh-1: 11.2µM*; BLM inh-1: 28.2µM*; RGS12 GoLoco inh: 98.8%; BLM inh-2: inconclusive; RECQ1 ADP FP: 91.2%[91.9 µM]

Results for CNC(=O)COC(=O)c1cc(-c2ccco2)nc2ccccc12 ?
TexasRed fluor: -10.9%; TRb-SRC2 inh: -0.6%; APEX1 inh: inconclusive; RECQ1 inh-1: 22.4µM*; BLM inh-1: 15.8µM*; RGS12 GoLoco inh: 5.8%; BLM inh-2: inconclusive; RECQ1 inh-2: inconclusive
